# Experimental data reported in PubChem BioAssay AID485364 (National Center for Advancing Translational Sciences (NCATS), 2010).
# Screen size: about 360,000 compounds; about 11,000 (3.1%) were called active. Inconclusive results (about 4%) are left out. This excerpt belongs to a sample that is enriched for actives. Values without a mark were called inactive. Calls come from the whole dose curve; as a rule, active = well fitted inhibition curve with a large enough effect; inconclusive = small, poorly fitted or top-dose-only effect; inactive = no such curve, though single readings can be large or run the other way.
# Target: Schistosoma mansoni thioredoxin glutathione reductase (TGR) (UniProt Q962Y6)
# Test: qHTS Assay for the Inhibitors of Schistosoma Mansoni Peroxiredoxins; note: nearly all actives have a fitted effect of over 60% in size
# Conditions: purified TGR, DTNB reduction, TNB absorbance 405 nm; series mostly up to 114 µM; activity change, negative = inhibition: at the top concentration
# In short: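 Kinetic colorimetric format: TGR-catalysed, NADPH-driven DTNB reduction monitored via TNB absorbance. Enzyme dispensed at 20 nM; compound exposure 15 min at room temperature before reaction start.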
# % is set by controls: 0 for no effect and ±100 for the full control effect; potency is the fitted concentration of half-maximal effect.
Structure (SMILES),"activity change, negative = inhibition [%]",Potency
COc1ccccc1-c1cc(C(F)(F)F)nc(S(=O)(=O)CCCC(=O)Nc2cc(C)ccc2O)n1,-34.7,–
COc1ccc(C(c2nnnn2Cc2cccs2)N2CCN(c3ccccc3)CC2)cc1OC (stereo not drawn),–,44.7 µM (active)
COc1ccccc1CNC(=O)C(=O)NCC(c1cccs1)S(=O)(=O)c1cccs1 (stereo not drawn),–,25.1 µM (active)
CCCCn1c(N)c(N(CC)C(=O)/C=C/c2ccco2)c(=O)[nH]c1=O,–,22.4 µM (active)
CCc1ccc(CN(C)C(=O)CCc2nnc(-c3ccc(-c4ccccc4)cc3)o2)nc1,–,35.5 µM (active)
CN1CCN(C(CNC(=O)c2ccccc2F)c2ccc3c(c2)OCO3)CC1 (stereo not drawn),-3.13,–
CCOC(=O)c1c(NC(=O)CSc2nnc(CN3CCOCC3)n2C)sc2c1CCCC2,-34.2,–
COC(=O)c1nc(NC(=O)c2ccc(C(C)(C)C)cc2)n[nH]1,3.65,–
NC1=NC(c2cc(F)cc(F)c2)n2c(nc3ccccc32)N1 (stereo not drawn),-2.89,–
Cc1oc2ncnc(N3CCOCC3)c2c1C(=O)NCCc1ccccc1,0.044,–
CN(C)CC1CCCCC1=O (stereo not drawn),–,11.2 µM (active)
CC(=O)c1ccc(OC(NC(=O)Cc2ccccc2)C(Cl)(Cl)Cl)cc1 (stereo not drawn),–,22.4 µM (active)
Cc1ccccc1-c1nc(CS(=O)(=O)CC(=O)N2CCc3ccccc3C2)c(C)o1,–,3.55 µM (active)
O=S(=O)(c1ccc(SCc2ccccc2)nc1)N1CCCCCC1,-23.4,–
O=C(N/N=C/c1ccc(Br)o1)c1cncc(Br)c1,2.4,–
NS(=O)(=O)c1ccc(NC(=S)NC(=O)c2cccnc2)cc1,–,22.4 µM (active)
CC1Cc2cc(S(=O)(=O)CCC(=O)Nc3ccc(F)c(Cl)c3)ccc2N1C(=O)C1CC1 (stereo not drawn),1.79,–
COC(=O)c1ccccc1NS(=O)(=O)c1ccc2c(c1)CCCN2C(C)=O,7.01,–
O=C(NCCc1ccccc1)c1ccc2c(c1)N(Cc1ccccc1)C(=O)c1ccccc1S2(=O)=O,-6.43,–
Cc1ccccc1NC(=S)NNC(=O)c1cccc(Br)c1,-0.509,–
COc1ccc(C(=O)NCCNc2ccc([N+](=O)[O-])cn2)cc1,-19.1,–
CCOC(=O)Nc1ccc2c(c1)N(C(=O)CCN1CCN(CCO)CC1)c1ccccc1CC2,-11.7,–
Cn1c(C(=O)N2CCC(C(=O)N3CCN(c4ccccc4)CC3)CC2)cc2sccc21,1.1,–
COc1ccccc1N1CCN(S(=O)(=O)CCNC(=O)COc2ccc(F)cc2)CC1,-2.42,–
CCC(=O)N1CCc2cc(CNS(=O)(=O)c3ccc(Br)s3)ccc21,2.77,–

Structure (SMILES),"activity change, negative = inhibition [%]",Potency
CCOc1ccc2oc(=O)cc(CN3CCN(C(=O)c4ccc(F)cc4)CC3)c2c1,-23.7,–
CCOC(=O)C(Cc1ccccc1)NC(=O)CCc1c(C)nc2c(c(C)nn2-c2ccc(C)c(C)c2)c1C (stereo not drawn),5.29,–
Cc1cccc(NC(=O)N2CCC(CN3CCc4ccccc4C3)CC2)c1C,2.98,–
CC(=O)c1ccc(-c2nnc(CCC(=O)N(C)Cc3cnc4ccccn34)o2)s1,-14.4,–
COc1cccc(CSc2nc3nc(C)cc(C)n3n2)c1,5.94,–
O=C(CSc1nnc(-c2cccnc2)n1CCc1ccccc1)NCc1ccccc1,-0.337,–
O=C(O)c1ccccc1NC(=O)c1ccccc1-c1ccccc1C(=O)O,-11.9,–
COc1ccc(C(CNC(=O)c2ccc(S(=O)(=O)Nc3ccccc3F)cc2)N(C)C)cc1 (stereo not drawn),0,–
Cc1ccc(NC2=C(c3ccc(C(F)(F)F)cc3)C(=O)c3ccccc32)cc1F,1.74,–
Cc1cc(C)n2nc(CNS(=O)(=O)c3c(F)c(F)c(F)c(F)c3F)nc2n1,–,17.8 µM (active)
O=C1CSC2(C(=O)N(Cc3ccccc3)c3ccccc32)N1c1cccc(F)c1 (stereo not drawn),0.896,–
CC(=O)CCS(=O)(=O)c1ccc(C)c(C)c1,–,50.1 µM (active)
CC(C)C(=O)NCC(c1cccs1)S(=O)(=O)c1ccc(F)cc1 (stereo not drawn),1.99,–
CCCCCCC(O)(CCN1CCCCC1)c1ccccc1 (stereo not drawn),2.75,–
Cn1cnc([N+](=O)[O-])c1Sc1ccccc1,–,50.1 µM (active)
O=C(Nc1ccc(C(=O)OCc2cc(=O)n3nc(C4CC4)sc3n2)cc1)c1ccc(F)cc1,-6.43,–
COc1ccc(NC(=S)Nc2ccccc2Cl)cn1,–,20 µM (active)
COc1ccc(Cl)cc1NC(=O)CSc1nc(-c2cccs2)cc(C(F)(F)F)n1,-0.774,–
Cn1c(-c2ccc(F)cc2)cnc1SCC(=O)NCc1ccco1,–,31.6 µM (active)
Cn1c(NN)nc2sc3c(c2c1=O)CCC3,0.729,–
CCN(Cc1ccccc1)Cc1c(O)ccc2c(=O)c(-c3ccc(Cl)cc3Cl)coc12,-29.1,–
Cc1ccc2c(c1)-c1c(cnn1CC(=O)Nc1ccccc1C#N)CO2,2.81,–
O=C(c1ccc2c(c1)N(Cc1ccccc1)C(=O)c1ccccc1S2(=O)=O)N1CCCC1,0.183,–
CCOC(=O)c1c(N)n(-c2cccc(C)c2C)c2nc3ccccc3nc12,1.92,–
COc1ccc(C(=O)Nc2ccc(F)cc2F)cc1,6.18,–

Structure (SMILES),"activity change, negative = inhibition [%]",Potency
Fc1ccccc1Oc1ncnc2c1oc1ccccc12,-1.96,–
CC1CCN(S(=O)(=O)c2ccc3c(c2)N(CC(=O)NCc2ccccc2Cl)C(=O)CO3)CC1,4.2,–
O=C(CC(c1cccs1)N1Cc2ccccc2C1=O)Nc1ccc(F)cc1F (stereo not drawn),-8.15,–
Cc1ccc(CNS(=O)(=O)c2ccc(C(=O)N(C)C)s2)cc1,8.48,–
Cc1ccc(OC(=O)CSc2nnc(-c3cccs3)o2)cc1,-0.547,–
O=C(NC(=S)Nc1cccc2c(O)cccc12)c1cccc(Br)c1,-23.3,–
COC(=O)c1c(NC(=O)c2ccc(Cl)c(Cl)c2)sc2c1CCCC2,-1.51,–
COc1ccc(-c2cn(-c3ccc(C)cc3)c(=O)n2CC(=O)Nc2ccc(OC)c(OC)c2)cc1,-2.58,–
COc1c(O)cc2oc(-c3ccc(O)c(O)c3)cc(=O)c2c1O,–,39.8 µM (active)
CC(=O)Nc1ccc(N2C(=O)C3C4C=CC(CC4)C3C2=O)cc1 (stereo not drawn),-9.16,–
CCOc1ccccc1CNC(=O)C1CCCN(S(=O)(=O)c2ccc3c(ccn3C)c2)C1 (stereo not drawn),2.74,–
Cn1nc(-c2ccccc2)c(CO)c1Sc1ccccc1,-3.58,–
Cc1ccc(CSCC(N)C(=O)O)cc1 (stereo not drawn),–,28.2 µM (active)
Cc1cc(NS(=O)(=O)c2ccc(NC(=O)c3cccnc3)cc2)nc(C)n1,-0.523,–
CCOC(=O)c1ccc(NC(=O)c2ncn(-c3ccccc3)n2)cc1,-0.841,–
CCc1ccc(NC(=O)CCS(=O)(=O)c2cc3c(cc2Cl)NC(=O)CO3)cc1,5.86,–
CC(C)(C)OC(=O)N1CCC(c2c(C(=O)NCCc3ccsc3)cnn2-c2ccc(F)cc2F)CC1,3.46,–
CCSc1nc(C)c(CCOc2cccc(C)c2)c(=O)[nH]1,-7.91,–
Cc1c(Cl)cccc1NC(=O)Cn1cc(C(=O)c2cccs2)c2ccccc21,1.68,–
COC/C=C/C1=CC2=CC(=O)C(C)(OC(=O)CCC(=O)OC)C(=O)C2=CO1 (stereo not drawn),–,3.98 µM (active)
O=C(NC(=S)Nc1cc(C(F)(F)F)ccc1N1CCOCC1)c1ccc(-c2cccc(Cl)c2)o1,-12.5,–
COc1ccc(CNc2nc(-c3ccc(Cl)cc3)nn2S(=O)(=O)c2ccc(C)cc2)cc1,-0.796,–
CC(=O)c1ccc(NC(=O)COc2ccccc2-c2nc(-c3ccccc3)no2)cc1,-3.59,–
Cc1ccc(-c2csc3nnc(SCC(=O)NCc4ccco4)n23)cc1,-32.7,–
COc1cc(OC)cc(-c2nc3nc(C)c(CCC(=O)Nc4ccc(C)cc4)c(C)n3n2)c1,-1.28,–

Structure (SMILES),"activity change, negative = inhibition [%]",Potency
CCOc1ccc(Nc2ncnc3scc(-c4ccc(OC)cc4)c23)cc1,11.5,–
Cc1cc(C)n2nc(SCC(=O)NC(=O)NCc3ccco3)nc2n1,-35.8,–
Cc1ccc(NC(=O)c2cn3c4c(ccc(Cl)c4c2=O)OC(C)C3)cc1C (stereo not drawn),-0.119,–
Cc1ccc(-n2c(-c3ccc(Cl)cc3)n[nH]c2=S)cc1,7.4,–
O=C(Nc1ccccc1F)C(c1ccccc1)N1Cc2ccccc2C1=O (stereo not drawn),1.88,–
CCOc1ccc(S(=O)(=O)c2cn(Cc3ccc(OC)cc3)c3ccc(F)cc3c2=O)cc1,-1.61,–
CC(=O)Nc1ccc(CN2CCN(Cc3ccc(F)c(F)c3)C(CCO)C2)cc1 (stereo not drawn),–,20 µM (active)
CCN(CC)c1ccc2oc(=O)c(C)nc2c1,–,35.5 µM (active)
CCn1c(SCC(=O)NCc2ccco2)nnc1-c1ccc(N)cc1,0.665,–
COc1cccc(C(=O)Nc2ccc(-c3cc(C(F)(F)F)nn3-c3ccccc3)cc2)c1,14.5,–
COCCN(Cc1ccco1)C(=O)Cn1ncc2c([nH]c3ccccc32)c1=O,-24.7,–
c1ccc(-c2nccc(-c3ccc(-n4cnc5ccccc54)cc3)n2)nc1,3.5,–
COc1ccc(-c2ccc(CCC(=O)O)n2-c2ccc(O)cc2)cc1,–,39.8 µM (active)
Cc1csc2nc(COC(=O)c3ccccc3NC(=O)c3ccccc3Cl)cc(=O)n12,1.82,–
O=C(NCC(c1ccc2c(c1)OCO2)N1CCN(c2ccccc2)CC1)C(=O)Nc1ccccc1F (stereo not drawn),5.99,–
Cc1cccc2c(=O)cc(CSc3ccccc3NC(=O)C(C)C)[nH]c12,4.74,–
CC1CC(C)CN(CC(=O)Nc2ccc(S(N)(=O)=O)cc2)C1 (stereo not drawn),-6.12,–
CCc1ccc(NC(=O)c2cc(S(=O)(=O)NC3CCCCCC3)ccc2F)cc1,3.87,–
COc1cccc(CNC(=O)c2ccc3c(c2)sc2nc(-c4cccc(OC)c4)cn23)c1,-0.0879,–
O=C(CC1N=C2c3ccccc3N=C(SCc3ccc(F)cc3)N2C1=O)NCc1cccs1 (stereo not drawn),-1.39,–
Cc1ccc(CNS(=O)(=O)c2ccc(-c3cc(C(F)(F)F)on3)s2)cc1,6.71,–
CCCCC1=CC2=CC(=O)C(C)(OC(=O)CC)C(=O)C2=CN1CCCOC(C)C (stereo not drawn),-25.2,–
CCOC(=O)c1cc2c(=O)[nH]c(C(Cl)(Cl)Cl)nc2o1,–,17.8 µM (active)
